“And” between values parts separate entries of the source, which are not always exact repeats. Equal entries are not always repeated. Among all 5,500 compounds or so, about 2,000 (36%) were called active. Another 18% or so got no clear call; they are omitted. Rule as the data show it: active = normalized growth mostly below about 0.91 (no sharp cut-off); inconclusive = no clear call, values can overlap the other calls; inactive = mostly above about 0.92. This is one part of the list.
Assay: chemical genetic growth profiling, strain panel (AID 1159580);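 also: tested at 20 µM; growth read once vehicle control cultures reached saturation at 30 °C; 1 = growth at the plate median or of vehicle wells; lower values mean less growth of the strain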
Details: growth OD

Measured: normalized growth

O=[N+]([O-])c1cc(O)c(O)c([N+](=O)[O-])c1
inactive: S. cerevisiae deletion strains, locus YJL187C, strain SWE1 (second series), stronger effect = lower value 1.02 | S. cerevisiae deletion strains, locus YJL187C, strain SWE1, stronger effect = lower value 1.01 | S. cerevisiae deletion strains, locus YJR075W, strain HOC1, stronger effect = lower value 1.05 | S. cerevisiae deletion strains, locus YKL009W, strain mrt4, stronger effect = lower value 1.01 | S. cerevisiae deletion strains, locus YKL068W, stronger effect = lower value 0.974 | S. cerevisiae deletion strains, locus YKL085W, strain MDH1 (second series), stronger effect = lower value 0.97 | S. cerevisiae deletion strains, locus YKL085W, strain MDH1, stronger effect = lower value 0.97 | S. cerevisiae deletion strains, locus YKL160W, strain elf1, stronger effect = lower value 1 | S. cerevisiae deletion strains, locus YKR001C, strain vps1, stronger effect = lower value 1 | S. cerevisiae deletion strains, locus YKR026C, strain gcn3, stronger effect = lower value 1.01 | S. cerevisiae deletion strains, locus YKR091W, strain srl3, stronger effect = lower value 1.01 | S. cerevisiae deletion strains, locus YLL001W, strain dnm1, stronger effect = lower value 1.01 | S. cerevisiae deletion strains, locus YLL026W, stronger effect = lower value 0.999 | S. cerevisiae deletion strains, locus YLL041C, strain sdh2, stronger effect = lower value 1.01 | S. cerevisiae deletion strains, locus YLR027C, strain aat2, stronger effect = lower value 1.02 | S. cerevisiae deletion strains, locus YLR039C, strain RIC1, stronger effect = lower value 0.958 | S. cerevisiae deletion strains, locus YLR058C, strain SHM2, stronger effect = lower value 1.01 | S. cerevisiae deletion strains, locus YLR102C, strain apc9, stronger effect = lower value 0.98 | S. cerevisiae deletion strains, locus YLR221C, strain rsa3, stronger effect = lower value 1.06 | S. cerevisiae deletion strains, locus YLR258W, strain gsy2, stronger effect = lower value 1.06 | S. cerevisiae deletion strains, locus YLR262C, strain YPT6 (second series), stronger effect = lower value 0.996 | S. cerevisiae deletion strains, locus YLR262C, strain YPT6, stronger effect = lower value 0.959 | S. cerevisiae deletion strains, locus YLR268W, strain sec22, stronger effect = lower value 0.972 | S. cerevisiae deletion strains, locus YLR320W, strain mms22, stronger effect = lower value 1.06 | S. cerevisiae deletion strains, locus YLR330W, strain CHS5, stronger effect = lower value 1.01 | S. cerevisiae deletion strains, locus YLR342W, strain FKS1 (second series), stronger effect = lower value 0.951 | S. cerevisiae deletion strains, locus YLR342W, strain FKS1, stronger effect = lower value 1.01 | S. cerevisiae deletion strains, locus YLR357W, strain rsc2, stronger effect = lower value 1.03 | S. cerevisiae deletion strains, locus YLR370C, strain arc18, stronger effect = lower value 1.01 | S. cerevisiae deletion strains, locus YLR371W, strain rom2, stronger effect = lower value 0.979 | S. cerevisiae deletion strains, locus YLR384C, strain iki3, stronger effect = lower value 1.01 | S. cerevisiae deletion strains, locus YLR418C, strain cdc73, stronger effect = lower value 0.908 | S. cerevisiae deletion strains, locus YML016C, strain PPZ1, stronger effect = lower value 1.01 | S. cerevisiae deletion strains, locus YML032C, strain rad52, stronger effect = lower value 1.01 | S. cerevisiae deletion strains, locus YML120C, strain ndi1, stronger effect = lower value 1.03 | S. cerevisiae deletion strains, locus YML124C, strain tub3, stronger effect = lower value 0.973 | S. cerevisiae deletion strains, locus YMR058W, strain fet3, stronger effect = lower value 1.04 | S. cerevisiae deletion strains, locus YMR078C, strain ctf18, stronger effect = lower value 0.985 | S. cerevisiae deletion strains, locus YMR125W, strain sto1, stronger effect = lower value 1.01 | S. cerevisiae deletion strains, locus YMR129W, stronger effect = lower value 1.01 | S. cerevisiae deletion strains, locus YMR205C, strain PFK2, stronger effect = lower value 1.01 | S. cerevisiae deletion strains, locus YMR223W, strain ubp8, stronger effect = lower value 0.971 | S. cerevisiae deletion strains, locus YMR231W, strain pep5, stronger effect = lower value 1.02 | S. cerevisiae deletion strains, locus YMR263W, strain SAP30, stronger effect = lower value 1.02 | S. cerevisiae deletion strains, locus YMR307W, strain GAS1, stronger effect = lower value 0.97 and 1.01 | S. cerevisiae deletion strains, locus YNL067W, strain RPL9B, stronger effect = lower value 1.02 | S. cerevisiae deletion strains, locus YNL071W, strain lat1, stronger effect = lower value 1.02 | S. cerevisiae deletion strains, locus YNL153C, strain GIM3, stronger effect = lower value 1.04 and 0.971 | S. cerevisiae deletion strains, locus YNL175C, strain NOP13, stronger effect = lower value 0.976 | S. cerevisiae deletion strains, locus YNL197C, strain WHI3, stronger effect = lower value 0.95 | S. cerevisiae deletion strains, locus YNL209W, strain ssb2, stronger effect = lower value 1.02 | S. cerevisiae deletion strains, locus YNL224C, strain SQS1, stronger effect = lower value 0.977 | S. cerevisiae deletion strains, locus YNL233W, strain BNI4, stronger effect = lower value 1 | S. cerevisiae deletion strains, locus YNL248C, strain rpa49, stronger effect = lower value 0.983 | S. cerevisiae deletion strains, locus YNL250W, strain rad50, stronger effect = lower value 0.955 | S. cerevisiae deletion strains, locus YNL271C, strain bni1, stronger effect = lower value 0.978 | S. cerevisiae deletion strains, locus YNL298W, strain CLA4, stronger effect = lower value 0.994 | S. cerevisiae deletion strains, locus YNL307C, strain MCK1, stronger effect = lower value 0.989 | S. cerevisiae deletion strains, locus YNL322C, strain KRE1 (second series), stronger effect = lower value 1.02 | S. cerevisiae deletion strains, locus YNL322C, strain KRE1, stronger effect = lower value 1 and 1.01 | S. cerevisiae deletion strains, locus YNR049C, strain mso1, stronger effect = lower value 1 | S. cerevisiae deletion strains, locus YNR052C, strain pop2, stronger effect = lower value 0.996 | S. cerevisiae deletion strains, locus YOL012C, strain htz1 1.22 | S. cerevisiae deletion strains, locus YOL147C, strain pex11, stronger effect = lower value 0.981 | S. cerevisiae deletion strains, locus YOR001W, strain rrp6, stronger effect = lower value 1.01 | S. cerevisiae deletion strains, locus YOR061W, strain CKA2, stronger effect = lower value 1.01 | S. cerevisiae deletion strains, locus YOR069W, strain VPS5, stronger effect = lower value 1 | S. cerevisiae deletion strains, locus YOR070C, strain gyp1, stronger effect = lower value 1.03 | S. cerevisiae deletion strains, locus YOR080W, strain dia2, stronger effect = lower value 1.02 | S. cerevisiae deletion strains, locus YOR083W, strain WHI5 (second series), stronger effect = lower value 0.992 | S. cerevisiae deletion strains, locus YOR083W, strain WHI5, stronger effect = lower value 1.01 | S. cerevisiae deletion strains, locus YOR106W, strain vam3, stronger effect = lower value 0.983 | S. cerevisiae deletion strains, locus YOR136W, strain idh2, stronger effect = lower value 0.981 | S. cerevisiae deletion strains, locus YOR144C, strain elg1, stronger effect = lower value 0.979 | S. cerevisiae deletion strains, locus YOR184W, strain ser1, stronger effect = lower value 0.985 | S. cerevisiae deletion strains, locus YOR265W, strain rbl2, stronger effect = lower value 1.02 | S. cerevisiae deletion strains, locus YOR270C, strain vph1, stronger effect = lower value 0.989 | S. cerevisiae deletion strains, locus YOR290C, strain snf2, stronger effect = lower value 1.02 | S. cerevisiae deletion strains, locus YOR316C, strain cot1, stronger effect = lower value 0.983 | S. cerevisiae deletion strains, locus YPL051W, strain arl3, stronger effect = lower value 1.04 | S. cerevisiae deletion strains, locus YPL055C, strain LGE1, stronger effect = lower value 1.01 and 1.06 | S. cerevisiae deletion strains, locus YPL078C, strain atp4, stronger effect = lower value 0.992 | S. cerevisiae deletion strains, locus YPL106C, strain sse1, stronger effect = lower value 1.07 | S. cerevisiae deletion strains, locus YPL240C, strain hsp82, stronger effect = lower value 0.995 | S. cerevisiae deletion strains, locus YPR119W, strain clb2, stronger effect = lower value 0.972 | S. cerevisiae deletion strains, locus YPR141C, strain kar3, stronger effect = lower value 0.954 | S. cerevisiae deletion strains, locus YPR163C, strain tif3, stronger effect = lower value 0.985 | S. cerevisiae deletion strains, locus YPR167C, strain met16, stronger effect = lower value 0.971 | S. cerevisiae deletion strains, strain wtn01, stronger effect = lower value 0.984 | S. cerevisiae strains, strain wild type, stronger effect = lower value 1.01

— PubChem BioAssay AID1159580 (chemical genetic matrix, 2015)
